# Compound: Nc1ncnc2c1ncn2[C@@H]1O[C@H](COP(=O)(O)OP(=O)(O)OP(=O)(O)O)[C@@H](O)[C@H]1O [adenosine 5'-triphosphate]
# Assay: log2 fold change of tryptic peptide abundance, ligand vs vehicle (limited proteolysis) (log2 ratio); higher = more trypsin-susceptible (destabilized)
# Settings: ligand concentration: 5 mM; sample: E. coli desalted lysate; replicate design: treated before aliquoting
# Protocol: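 HT-PELSA: desalted E. coli K-12 BW25113 lysate (with 12 mM MgCl2) incubated with 5 mM ATP (pH 7) or water for 30 min at 25 C, then a 4 min trypsin pulse at 22 C. Peptides were quantified by DIA-MS (4 replicates). Value is the peptide log2 fold change (treated/control); negative = stabilized. Scale: negative = ligand-stabilized region.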
# 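Further: lysate desalted by size exclusion to strip endogenous ATP, peptide intensities built from DIA-NN precursor signals, and peptides missing any value discarded before comparison.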
# Chain of UniProt P37051 (P37051 whole entry): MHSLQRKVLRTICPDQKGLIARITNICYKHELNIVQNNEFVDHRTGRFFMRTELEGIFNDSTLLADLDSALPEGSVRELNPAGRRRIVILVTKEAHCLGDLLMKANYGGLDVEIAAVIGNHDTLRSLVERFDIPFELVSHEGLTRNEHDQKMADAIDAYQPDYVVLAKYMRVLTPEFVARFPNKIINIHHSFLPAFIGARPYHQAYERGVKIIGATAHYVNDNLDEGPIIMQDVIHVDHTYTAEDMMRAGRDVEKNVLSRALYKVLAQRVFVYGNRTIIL
# Chain of UniProt P37636 (P37636 whole entry): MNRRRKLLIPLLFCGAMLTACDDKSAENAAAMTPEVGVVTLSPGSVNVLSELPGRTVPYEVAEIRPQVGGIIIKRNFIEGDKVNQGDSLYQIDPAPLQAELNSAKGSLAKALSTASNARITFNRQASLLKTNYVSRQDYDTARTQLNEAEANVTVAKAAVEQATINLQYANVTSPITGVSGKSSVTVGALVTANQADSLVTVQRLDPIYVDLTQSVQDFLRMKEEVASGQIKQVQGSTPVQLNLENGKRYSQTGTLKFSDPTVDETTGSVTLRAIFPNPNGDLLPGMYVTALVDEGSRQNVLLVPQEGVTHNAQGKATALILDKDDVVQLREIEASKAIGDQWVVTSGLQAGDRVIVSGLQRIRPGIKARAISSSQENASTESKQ
# Chain of UniProt P37624 (P37624 whole entry): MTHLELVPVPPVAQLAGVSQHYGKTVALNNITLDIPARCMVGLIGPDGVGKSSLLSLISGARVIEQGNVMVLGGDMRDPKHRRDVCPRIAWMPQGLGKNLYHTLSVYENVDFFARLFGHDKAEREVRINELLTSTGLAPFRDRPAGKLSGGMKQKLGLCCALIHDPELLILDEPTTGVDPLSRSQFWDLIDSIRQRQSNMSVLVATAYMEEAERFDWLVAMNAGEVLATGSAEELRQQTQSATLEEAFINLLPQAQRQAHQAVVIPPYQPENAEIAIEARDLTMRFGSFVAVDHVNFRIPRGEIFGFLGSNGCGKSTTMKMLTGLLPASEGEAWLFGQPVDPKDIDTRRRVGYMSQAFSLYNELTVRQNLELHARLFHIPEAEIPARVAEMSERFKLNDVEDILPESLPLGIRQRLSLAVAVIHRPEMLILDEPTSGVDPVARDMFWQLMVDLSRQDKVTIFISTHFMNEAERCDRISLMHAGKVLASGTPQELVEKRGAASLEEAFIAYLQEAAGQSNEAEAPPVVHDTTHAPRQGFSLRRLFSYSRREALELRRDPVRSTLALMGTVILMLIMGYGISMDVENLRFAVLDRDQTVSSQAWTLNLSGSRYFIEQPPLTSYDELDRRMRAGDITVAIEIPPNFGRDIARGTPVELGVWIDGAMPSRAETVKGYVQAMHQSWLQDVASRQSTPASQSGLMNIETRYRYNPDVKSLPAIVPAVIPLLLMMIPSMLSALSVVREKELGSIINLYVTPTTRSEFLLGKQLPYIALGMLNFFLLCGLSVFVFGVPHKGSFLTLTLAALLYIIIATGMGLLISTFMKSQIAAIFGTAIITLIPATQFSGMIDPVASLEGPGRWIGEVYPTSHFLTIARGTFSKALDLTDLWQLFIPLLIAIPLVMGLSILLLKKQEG
# Chain of UniProt P03007 (P03007 whole entry): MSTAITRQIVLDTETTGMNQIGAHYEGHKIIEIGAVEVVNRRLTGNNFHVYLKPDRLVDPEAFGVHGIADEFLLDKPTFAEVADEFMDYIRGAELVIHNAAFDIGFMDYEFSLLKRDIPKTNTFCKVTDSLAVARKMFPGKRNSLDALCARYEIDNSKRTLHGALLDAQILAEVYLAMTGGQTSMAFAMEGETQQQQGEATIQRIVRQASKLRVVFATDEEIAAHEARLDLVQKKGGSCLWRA
# Chain of UniProt P76027 (P76027 whole entry): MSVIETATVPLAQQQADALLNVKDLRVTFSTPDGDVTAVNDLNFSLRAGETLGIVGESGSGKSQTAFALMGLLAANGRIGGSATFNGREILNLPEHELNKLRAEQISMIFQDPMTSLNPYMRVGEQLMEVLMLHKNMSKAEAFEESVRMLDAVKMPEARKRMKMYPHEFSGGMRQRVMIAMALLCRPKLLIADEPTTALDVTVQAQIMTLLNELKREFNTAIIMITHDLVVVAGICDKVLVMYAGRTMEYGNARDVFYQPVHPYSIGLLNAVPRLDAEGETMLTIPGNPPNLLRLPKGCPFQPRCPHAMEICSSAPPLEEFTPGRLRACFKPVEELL
# Chain of UniProt P64602 (P64602 whole entry): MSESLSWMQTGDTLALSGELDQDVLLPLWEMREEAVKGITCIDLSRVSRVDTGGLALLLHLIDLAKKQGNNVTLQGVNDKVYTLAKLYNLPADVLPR
# Chain of UniProt P31808 (P31808 whole entry): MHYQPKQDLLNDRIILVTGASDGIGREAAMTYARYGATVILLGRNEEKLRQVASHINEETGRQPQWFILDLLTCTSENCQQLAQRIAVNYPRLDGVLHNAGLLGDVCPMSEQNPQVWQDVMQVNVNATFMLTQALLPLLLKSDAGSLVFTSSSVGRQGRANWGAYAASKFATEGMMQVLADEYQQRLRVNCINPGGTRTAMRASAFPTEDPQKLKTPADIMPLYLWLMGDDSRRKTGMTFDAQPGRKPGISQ
# Chain of UniProt P45527 (P45527 whole entry): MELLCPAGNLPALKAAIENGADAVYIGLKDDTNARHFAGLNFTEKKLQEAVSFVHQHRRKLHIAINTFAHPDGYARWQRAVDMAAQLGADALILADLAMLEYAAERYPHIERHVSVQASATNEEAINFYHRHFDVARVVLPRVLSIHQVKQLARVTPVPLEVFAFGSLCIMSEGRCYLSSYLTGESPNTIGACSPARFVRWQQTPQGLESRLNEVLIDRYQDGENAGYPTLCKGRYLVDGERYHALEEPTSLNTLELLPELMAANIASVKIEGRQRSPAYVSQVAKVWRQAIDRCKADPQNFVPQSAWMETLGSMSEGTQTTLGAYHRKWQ
# Chain of UniProt P07604 (P07604 whole entry): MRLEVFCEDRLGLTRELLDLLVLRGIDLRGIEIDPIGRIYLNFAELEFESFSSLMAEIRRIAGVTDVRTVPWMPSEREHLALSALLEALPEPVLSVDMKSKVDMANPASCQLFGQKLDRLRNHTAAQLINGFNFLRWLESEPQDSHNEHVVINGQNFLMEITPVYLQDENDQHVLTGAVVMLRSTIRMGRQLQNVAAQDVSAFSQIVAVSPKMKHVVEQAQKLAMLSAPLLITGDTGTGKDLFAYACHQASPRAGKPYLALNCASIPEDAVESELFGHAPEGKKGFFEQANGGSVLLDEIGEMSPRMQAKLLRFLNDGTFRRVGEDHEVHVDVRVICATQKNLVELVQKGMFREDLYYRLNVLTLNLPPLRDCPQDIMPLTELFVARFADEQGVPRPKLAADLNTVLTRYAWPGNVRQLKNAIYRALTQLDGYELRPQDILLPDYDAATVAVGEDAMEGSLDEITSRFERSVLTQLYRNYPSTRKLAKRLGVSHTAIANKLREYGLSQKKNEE
# Chain of UniProt P21865 (P21865 whole entry): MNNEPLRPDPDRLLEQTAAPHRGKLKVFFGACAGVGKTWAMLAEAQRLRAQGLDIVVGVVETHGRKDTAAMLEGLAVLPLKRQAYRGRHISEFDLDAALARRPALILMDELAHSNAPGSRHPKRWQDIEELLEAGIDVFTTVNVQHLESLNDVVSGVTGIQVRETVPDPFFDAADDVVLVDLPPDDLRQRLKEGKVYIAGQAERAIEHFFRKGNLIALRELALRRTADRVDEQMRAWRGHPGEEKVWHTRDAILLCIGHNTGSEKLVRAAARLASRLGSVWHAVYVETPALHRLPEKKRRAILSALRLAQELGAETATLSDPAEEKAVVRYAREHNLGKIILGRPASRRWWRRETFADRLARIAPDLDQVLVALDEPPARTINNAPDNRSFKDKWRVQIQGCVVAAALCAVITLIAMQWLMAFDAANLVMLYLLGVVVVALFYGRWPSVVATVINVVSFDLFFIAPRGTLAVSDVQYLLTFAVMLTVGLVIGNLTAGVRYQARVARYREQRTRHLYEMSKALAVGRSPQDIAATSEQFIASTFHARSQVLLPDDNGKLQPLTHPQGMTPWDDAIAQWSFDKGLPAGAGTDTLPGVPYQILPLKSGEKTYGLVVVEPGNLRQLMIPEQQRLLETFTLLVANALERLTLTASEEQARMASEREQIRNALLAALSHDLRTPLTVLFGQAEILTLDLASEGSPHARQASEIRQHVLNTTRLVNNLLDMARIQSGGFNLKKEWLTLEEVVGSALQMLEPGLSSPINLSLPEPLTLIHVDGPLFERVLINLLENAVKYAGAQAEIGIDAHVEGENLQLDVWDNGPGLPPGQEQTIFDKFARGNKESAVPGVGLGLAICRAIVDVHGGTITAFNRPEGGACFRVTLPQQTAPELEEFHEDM
# Chain of UniProt P39407 (P39407 whole entry): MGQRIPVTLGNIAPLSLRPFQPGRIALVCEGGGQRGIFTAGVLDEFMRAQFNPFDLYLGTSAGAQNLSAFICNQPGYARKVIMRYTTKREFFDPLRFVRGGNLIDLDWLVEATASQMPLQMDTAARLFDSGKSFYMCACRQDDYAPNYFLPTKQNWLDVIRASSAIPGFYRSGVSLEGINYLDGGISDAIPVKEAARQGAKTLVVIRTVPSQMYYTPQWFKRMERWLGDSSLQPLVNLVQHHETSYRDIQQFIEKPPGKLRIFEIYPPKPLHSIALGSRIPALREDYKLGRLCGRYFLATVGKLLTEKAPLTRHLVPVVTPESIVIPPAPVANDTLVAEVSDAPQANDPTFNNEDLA
# Chain of UniProt P18776 (P18776 whole entry): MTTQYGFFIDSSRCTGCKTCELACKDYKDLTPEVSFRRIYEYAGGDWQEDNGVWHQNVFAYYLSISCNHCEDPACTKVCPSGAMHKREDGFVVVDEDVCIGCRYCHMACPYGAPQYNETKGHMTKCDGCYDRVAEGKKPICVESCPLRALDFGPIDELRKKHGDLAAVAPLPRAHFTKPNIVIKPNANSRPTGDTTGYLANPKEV
row,Target,log2 fold change
1,"UniProt P37177 (peptide sequence: VANIYDSLHPAMLR, peptide start residue: 636)",0.572
2,"UniProt P37624 (peptide sequence: LFHIPEAEIPAR, peptide start residue: 376)",-1.74
3,"UniProt P64602 (peptide sequence: GITCIDLSR, peptide start residue: 38)",0.802
4,"UniProt P40719 (peptide sequence: RFTSDAAHELR, peptide start residue: 239)",-2.75
5,"UniProt P39407 (peptide sequence: EFFDPLR, peptide start residue: 90)",0.583
6,"UniProt P08956 (peptide sequence: ITGDADKDAR, peptide start residue: 763)",-3.68
7,"UniProt P39099 (peptide sequence: SRIATTEPGTK, peptide start residue: 330)",0.877
8,"UniProt P45527 (peptide sequence: KLQEAVSFVHQHRR, peptide start residue: 46)",0.779
9,"UniProt P37617 (peptide sequence: DEQAAEEPQASR, peptide start residue: 113)",2.93
10,"UniProt P75958 (peptide sequence: GVADALK, peptide start residue: 153)",-0.59
11,"UniProt P00954 (peptide sequence: QHLELSR, peptide start residue: 152)",-0.982
12,"UniProt P77689 (peptide sequence: INSLAMPVKNEVCDTR, peptide start residue: 270)",1.09
13,"UniProt P00968 (peptide sequence: AQLGSNSTMKKHGR, peptide start residue: 931)",0.849
14,"UniProt P04993 (peptide sequence: YLDLLQAR, peptide start residue: 418)",-1.02
15,"UniProt P31808 (peptide sequence: TGMTFDAQPGR, peptide start residue: 236)",-0.533
16,"UniProt P76027 (peptide sequence: GCPFQPR, peptide start residue: 298)",1.56
17,"UniProt P03817 (peptide sequence: FGAIGIGSR, peptide start residue: 85)",0.339
18,"UniProt P39343 (peptide sequence: IKNNDHNHNTVDLGYQIYHGNTL, peptide start residue: 310)",-0.756
19,"UniProt P08394 (peptide sequence: HCYPLPR, peptide start residue: 171)",1.13
20,"UniProt P76340 (peptide sequence: ILLIEDNQR, peptide start residue: 3)",-0.349

row,Target,log2 fold change
1,"UniProt P77610 (peptide sequence: WLNAHEEGYHK, peptide start residue: 18)",-0.358
2,"UniProt P77485 (peptide sequence: GTVAVTSDAR, peptide start residue: 461)",-0.644
3,"UniProt P21865 (peptide sequence: AIEHFFR, peptide start residue: 205)",0.436
4,"UniProt P03007 (peptide sequence: VTDSLAVAR, peptide start residue: 127)",0.313
5,"UniProt P37692 (peptide sequence: AYVLPNSFK, peptide start residue: 84)",-1.08
6,"UniProt P37671 (peptide sequence: SYWESHQHEIQPLTR, peptide start residue: 174)",-0.718
7,"UniProt P23836 (peptide sequence: VLVVEDNALLR, peptide start residue: 3)",0.563
8,"UniProt P07604 (peptide sequence: YAWPGNVR, peptide start residue: 410)",-1.06
9,"UniProt P03835 (peptide sequence: DLASMGQLVK, peptide start residue: 402)",-1.3
10,"UniProt P37051 (peptide sequence: TICPDQK, peptide start residue: 11)",-0.377
11,"UniProt P77737 (peptide sequence: TRCPIAGPECAK, peptide start residue: 302)",2.24
12,"UniProt P37636 (peptide sequence: QDYDTAR, peptide start residue: 137)",0.264
13,"UniProt P75682 (peptide sequence: AWRDGDVAK, peptide start residue: 229)",-1.32
14,"UniProt P25536 (peptide sequence: IVTGIEEQR, peptide start residue: 27)",-1.03
15,"UniProt P18776 (peptide sequence: PICVESCPLR, peptide start residue: 139)",-1.14
16,"UniProt P38097 (peptide sequence: VTVYEPQQAAAHSER, peptide start residue: 840)",-1.32
17,"UniProt P77804 (peptide sequence: LEGYQEDQAKK, peptide start residue: 423)",0.387
18,"UniProt P27241 (peptide sequence: YTIVNVDVYEHASKEDK, peptide start residue: 90)",-0.487
19,"UniProt P78067 (peptide sequence: WGHAGSDSTHMEDFHNPDGTMR, peptide start residue: 340)",-0.858
